Where “and” joins values, the source holds several entries; their conditions need not be identical. Equal entries are not always repeated. Inconclusive results are not listed. Some structures have more than one record in an assay (separate samples or runs), and their calls can disagree. Calls of active or inactive are those of the source. Rule for the calls, unless noted: active = hit-call score of the fitted dose curve at least 0.9, where 1 is the maximum; inactive = score below 0.9.

A short description of assay [1]: ATG_PBREM_CIS: Attagene CIS-FACTORIAL HepG2 Assay for human Phenobarbital-responsive Enhancer Module (PBREM) (AID 2282955). As to conditions: HepG2 PBREM cis-reporter, Attagene multiplexed transcription; actives raise or lower the signal. The essentials: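 After a 24 h incubation with test chemical, transfected HepG2 cells yield total RNA; reporter-specific RT-PCR products are fluorescently labelled, HpaI-digested and resolved by capillary electrophoresis against ROX size standards.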

Assay [2] deals with Paired box protein Pax-6 (Homo sapiens) (UniProt P26367). In words: ATG_Pax6_CIS: Attagene CIS-FACTORIAL HepG2 Assay for human Paired Box 6 (PAX6) (AID 2282956). As to conditions: HepG2 CIS-FACTORIAL PAX6 reporter transcription, RNA readout; actives raise or lower the signal. Put shortly: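 HepG2 cells transiently transfected with cis-promoter-driven multiplexed reporter units sensing endogenous transcription factor activity; 24 h chemical exposure. Reporter mRNA quantified by RT-PCR, 6-FAM labelling, HpaI digestion and capillary electrophoresis; bidirectional fit versus DMSO baseline.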

The nature of assay [3]: ATG_PXRE_CIS: Attagene CIS-FACTORIAL HepG2 Assay for human Pregnane X Receptor Element (PXRE) (AID 2282957). As to conditions: HepG2 Attagene CIS-FACTORIAL PXRE reporter, mRNA; actives raise or lower the signal. Put shortly: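 Cis-element reporter mRNA in human hepatoma HepG2 cells is measured 24 h post-dosing by RT-PCR, primer-extension labeling and capillary electrophoresis; gain or loss of signal is fitted relative to DMSO.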

Assay [4] in a line: ATG_RORE_CIS: Attagene CIS-FACTORIAL HepG2 Assay for human RAR-related Orphan Receptor Element (RORE) (AID 2282959). As to conditions: HepG2 Attagene cis-factorial RORE reporter, mRNA; actives raise or lower the signal. The essentials: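 Fluorescence intensity of reporter-specific cDNA fragments, separated by capillary electrophoresis, gives the signal. Source: HepG2 liver cells transiently transfected with cis-element reporters and exposed 24 h; DMSO-normalized bidirectional fit.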

A short description of assay [5]: ATG_Sox_CIS: Attagene CIS-FACTORIAL HepG2 Assay for human SRY-box transcription factor (SOX) (AID 2282960). The settings on record: HepG2 Attagene cis-factorial SOX reporter, mRNA; actives raise or lower the signal. Put shortly:
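After 24 h of chemical treatment, transfected HepG2 reporter cells are lysed for total RNA. Transcript levels come from RT-PCR with labelled primer extension and capillary electrophoresis, analysed bidirectionally versus DMSO.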

For assay [6], the target named is Transcription factor Sp1 (Homo sapiens) (UniProt P08047). In words: ATG_Sp1_CIS: Attagene CIS-FACTORIAL HepG2 Assay for human Specificity Protein 1 (Sp1) (AID 2282961). As to conditions: HepG2 Sp1 cis-reporter transcription, actives raise or lower the signal. The essentials: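 Sp1-driven reporter mRNA, read as capillary electrophoresis fluorescence after RT-PCR, in transiently transfected HepG2 cells dosed for 24 h; signal change in either direction relative to DMSO.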

For assay [7], the target named is Signal transducer and activator of transcription 3 (Homo sapiens) (UniProt P40763). Put plainly: ATG_STAT3_CIS: Attagene CIS-FACTORIAL HepG2 Assay for human Signal Transducer and Activator of Transcription 3 (STAT3) (AID 2282963). The settings on record: HepG2, Attagene cis-factorial STAT3 reporter transcription; actives raise or lower the signal. Put shortly: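 Endogenous STAT3-responsive cis-element activity was read in transiently transfected HepG2 cells after 24 h treatment. Reporter transcripts were quantified via RT-PCR and capillary electrophoresis, with DMSO as negative control and bidirectional curve fitting.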

A short description of assay [8]: ATG_TCF_b_cat_CIS: Attagene CIS-FACTORIAL HepG2 Assay for human T-Cell-Factor with beta-catenin (TCF/b-cat) (AID 2282965). As to conditions: HepG2 TCF/beta-catenin cis-reporter transcription, actives raise or lower the signal. The essentials: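 Endogenous transcription factor activity is captured through cis-promoter reporter constructs transiently introduced into human HepG2 liver cells. Induced reporter mRNA is measured after 24 h and fitted bidirectionally relative to DMSO.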

The nature of assay [9]: ATG_TAL_CIS: Attagene CIS-FACTORIAL HepG2 Assay for human TAL Basal Promoter (AID 2282966).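 Note: background control endpoint measuring basal TAL promoter reporter mRNA not a specific factor.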 As to conditions: HepG2 Attagene cis-factorial TAL promoter reporter; actives raise or lower the signal. The essentials: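 In this cell-based multiplex, HepG2 liver cells bearing cis-promoter reporter constructs are dosed for 24 hours. Total RNA is reverse-transcribed and amplified, labelled fragments are sized by capillary electrophoresis, and signal changes are fitted bidirectionally versus DMSO.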

Assay [10] in a line: ATG_TGFb_CIS: Attagene CIS-FACTORIAL HepG2 Assay for human Transforming Growth Factor (TGF) (AID 2282967). The settings on record: HepG2 Attagene CIS TGFb reporter, mRNA transcription; actives raise or lower the signal. The essentials:
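Transcript-level reporter readout: HepG2 transfectants, 24 h exposure, RNA to cDNA, reporter-specific PCR, fluorescent primer extension, capillary sizing against ROX standards. Gain- or loss-of-signal relative to DMSO.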

Assay [11] has as its target Nuclear receptor subfamily 1 group I member 3 (Homo sapiens) (UniProt Q14994). In words: ATG_CAR_TRANS: Attagene TRANS-FACTORIAL HepG2 Assay for human Constitutive Androstane Receptor (CAR) (AID 2282969; active = hit-call score of the fitted dose curve at least 0.9, where 1 is the maximum;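 note: activators raise reporter mRNA above DMSO so AC50 marks induction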). The settings on record: HepG2 Attagene TRANS-FACTORIAL CAR reporter. The essentials: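 Readout is reporter mRNA induction, quantified by fluorescent primer extension and capillary electrophoresis after RT-PCR. Cells were HepG2 transiently carrying chimeric NR-Gal4 constructs with GAL4-UAS reporters, treated for 24 h; activity scored upward from DMSO.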

The target of assay [12] is Estrogen receptor (Homo sapiens) (UniProt P03372). In words: ATG_ERa_TRANS: Attagene TRANS-FACTORIAL HepG2 Assay for human Estrogen Receptor alpha (ERa) (AID 2282970; active = hit-call score of the fitted dose curve at least 0.9, where 1 is the maximum). As to conditions: HepG2 Attagene TRANS ERa GAL4 reporter, mRNA. Put shortly:
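After 24 h of compound treatment, RNA from HepG2 cells bearing transfected GAL4-UAS reporter constructs is converted to cDNA, amplified and fluorescently labelled. Capillary electrophoresis resolves the ERa-linked reporter; DMSO serves as negative control.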

In assay [13] the target is X-box-binding protein 1 (Homo sapiens) (UniProt P17861). Put plainly: ATG_Xbp1_CIS: Attagene CIS-FACTORIAL HepG2 Assay for human X-box Binding Protein 1 (XBP1) (AID 2282972). The settings on record: HepG2 XBP1 cis-element reporter, Attagene multiplex; actives raise or lower the signal. Put shortly: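 HepG2 cells transiently transfected with multiple cis-element reporter units report endogenous TF activity; 24 h exposure, then reporter mRNA measured by RT-PCR, 6-FAM labelling, HpaI digestion and capillary electrophoresis. Bidirectional fitting versus DMSO.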

Assay [14] is described as follows: ATG_VDRE_CIS: Attagene CIS-FACTORIAL HepG2 Assay for human Vitamin D Receptor Element (VDRE) (AID 2282968). The settings on record: HepG2 VDRE cis-reporter transcription, actives raise or lower the signal. The essentials:
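Reporter mRNA induction, quantified by capillary electrophoresis of fluorescently labelled RT-PCR products, was read 24 h after dosing HepG2 cells carrying transiently transfected cis-regulated reporter units; gain or loss relative to DMSO.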

Assay [15] addresses Steroid hormone receptor ERR1 (Homo sapiens) (UniProt P11474). Put plainly: ATG_ERRa_TRANS: Attagene TRANS-FACTORIAL HepG2 Assay for human Estrogen-Related Receptor alpha (ERRa) (AID 2282971; active = hit-call score of the fitted dose curve at least 0.9, where 1 is the maximum). The settings on record: HepG2 Attagene TRANS reporter, ERRa transactivation. Put shortly: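 Transfected HepG2, 24 h dosing, ERRa-Gal4 chimera driving GAL4-UAS reporter. Readout: reporter mRNA via RT-PCR plus capillary electrophoresis (fluorescence). Positive direction vs DMSO control.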

Assay [16] can be described thus: ATG_Hpa5_TRANS: Attagene TRANS-FACTORIAL HepG2 Assay for human GAL4-Hpa5 Hepatocyte Transcription Factor Basal Promoter (AID 2282975; active = hit-call score of the fitted dose curve at least 0.9, where 1 is the maximum;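 note: hits are increases in reporter mRNA over DMSO baseline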). The settings on record: HepG2 Attagene GAL4-Hpa5 transcription reporter. The essentials: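 Basal-promoter GAL4 background control within the HepG2 trans-factorial panel of transiently transfected reporter units. Reporter mRNA is measured 24 h after dosing by RT-PCR and capillary electrophoresis, fitted for gain of signal versus DMSO.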

The nature of assay [17]: ATG_SREBP_CIS: Attagene CIS-FACTORIAL HepG2 Assay for human Sterol Regulatory Element Binding (SREBP) (AID 2282962). As to conditions: HepG2 Attagene cis-factorial SREBP reporter, mRNA; actives raise or lower the signal. Put shortly:
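HepG2 cells transiently transfected with multiplexed cis-promoter reporter units sensing endogenous transcription factors; reporter mRNA measured 24 h after dosing by RT-PCR, 6-FAM labeling, HpaI digestion and capillary electrophoresis. Bidirectional fit versus DMSO.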

Assay [18] is described as follows: ATG_TA_CIS: Attagene CIS-FACTORIAL HepG2 Assay for human TA Basal Promoter (AID 2282964). As to conditions: HepG2 Attagene CIS-factorial TA basal promoter reporter; actives raise or lower the signal. Put shortly: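 Multiplexed mRNA reporter assay, HepG2, 24 h. Reporter cDNA amplified, 6-FAM primer-extended, HpaI-cut, CE-sized; DMSO = negative control and baseline.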

Assay [19] addresses Androgen receptor (Homo sapiens) (UniProt P10275). In words: ATG_AR_TRANS: Attagene TRANS-FACTORIAL HepG2 Assay for human Androgen Receptor (AR) (AID 2282973; active = hit-call score of the fitted dose curve at least 0.9, where 1 is the maximum). As to conditions: HepG2 Attagene TRANS-FACTORIAL AR reporter transcription. The essentials:
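Readout is reporter transcript abundance, quantified by fluorescent RT-PCR products separated on capillary electrophoresis. Human HepG2 liver cells carried transiently transfected NR-Gal4 chimera plus GAL4-UAS reporter constructs and were dosed for 24 h; activity scored upward versus DMSO.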

Estrogen receptor (Homo sapiens), sequence (P03372 whole entry, looked up, the tested form may be a part): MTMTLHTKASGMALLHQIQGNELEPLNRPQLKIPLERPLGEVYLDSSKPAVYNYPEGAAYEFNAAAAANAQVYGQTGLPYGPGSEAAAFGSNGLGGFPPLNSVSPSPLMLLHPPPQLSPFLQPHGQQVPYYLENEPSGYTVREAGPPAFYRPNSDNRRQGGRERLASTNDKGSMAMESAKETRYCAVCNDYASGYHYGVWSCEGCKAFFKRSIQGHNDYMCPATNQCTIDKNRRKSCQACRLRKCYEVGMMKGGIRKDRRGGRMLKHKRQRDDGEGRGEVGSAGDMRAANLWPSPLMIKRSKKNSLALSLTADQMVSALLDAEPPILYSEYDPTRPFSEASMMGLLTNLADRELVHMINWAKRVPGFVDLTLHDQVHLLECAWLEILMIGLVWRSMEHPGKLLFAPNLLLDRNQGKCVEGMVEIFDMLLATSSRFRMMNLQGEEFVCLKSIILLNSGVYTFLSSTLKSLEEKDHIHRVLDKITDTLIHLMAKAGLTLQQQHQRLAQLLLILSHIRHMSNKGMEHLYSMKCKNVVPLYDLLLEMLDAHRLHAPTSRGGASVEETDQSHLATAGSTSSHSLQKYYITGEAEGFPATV
Paired box protein Pax-6 (Homo sapiens), sequence (P26367 whole entry, looked up): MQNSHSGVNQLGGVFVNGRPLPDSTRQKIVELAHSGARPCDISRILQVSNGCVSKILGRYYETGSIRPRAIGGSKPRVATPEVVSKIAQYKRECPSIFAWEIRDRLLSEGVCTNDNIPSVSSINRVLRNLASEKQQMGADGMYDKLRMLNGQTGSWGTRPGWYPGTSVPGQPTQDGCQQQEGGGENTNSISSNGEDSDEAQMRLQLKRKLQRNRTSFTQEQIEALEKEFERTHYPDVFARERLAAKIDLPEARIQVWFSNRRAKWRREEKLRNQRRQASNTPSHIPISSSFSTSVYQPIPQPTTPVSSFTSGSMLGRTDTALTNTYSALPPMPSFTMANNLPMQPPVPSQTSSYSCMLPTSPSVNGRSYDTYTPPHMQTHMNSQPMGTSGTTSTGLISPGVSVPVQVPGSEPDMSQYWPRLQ
Steroid hormone receptor ERR1 (Homo sapiens), sequence (P11474 whole entry, looked up, the tested form may be a part): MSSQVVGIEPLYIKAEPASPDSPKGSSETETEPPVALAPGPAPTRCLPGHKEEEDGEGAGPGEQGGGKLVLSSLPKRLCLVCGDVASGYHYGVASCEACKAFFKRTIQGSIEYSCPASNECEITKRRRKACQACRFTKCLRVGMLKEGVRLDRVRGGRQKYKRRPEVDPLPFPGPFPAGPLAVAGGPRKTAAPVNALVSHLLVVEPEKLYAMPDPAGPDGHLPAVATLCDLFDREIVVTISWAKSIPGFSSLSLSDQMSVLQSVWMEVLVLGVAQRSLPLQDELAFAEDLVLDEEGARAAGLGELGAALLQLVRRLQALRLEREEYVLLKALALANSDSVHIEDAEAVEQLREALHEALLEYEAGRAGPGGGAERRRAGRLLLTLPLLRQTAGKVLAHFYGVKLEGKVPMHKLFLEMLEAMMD
Nuclear receptor subfamily 1 group I member 3 (Homo sapiens), sequence (Q14994 whole entry, looked up, the tested form may be a part): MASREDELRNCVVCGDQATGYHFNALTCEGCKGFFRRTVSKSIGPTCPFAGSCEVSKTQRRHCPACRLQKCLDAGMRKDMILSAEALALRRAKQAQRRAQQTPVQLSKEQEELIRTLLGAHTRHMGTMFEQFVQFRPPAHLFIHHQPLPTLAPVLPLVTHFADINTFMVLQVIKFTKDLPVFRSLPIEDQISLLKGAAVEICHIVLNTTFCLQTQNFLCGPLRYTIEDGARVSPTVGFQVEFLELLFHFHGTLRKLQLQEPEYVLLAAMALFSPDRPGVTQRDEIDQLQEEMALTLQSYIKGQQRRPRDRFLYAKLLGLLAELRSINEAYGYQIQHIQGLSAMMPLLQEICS
Signal transducer and activator of transcription 3 (Homo sapiens), sequence (P40763 whole entry, looked up): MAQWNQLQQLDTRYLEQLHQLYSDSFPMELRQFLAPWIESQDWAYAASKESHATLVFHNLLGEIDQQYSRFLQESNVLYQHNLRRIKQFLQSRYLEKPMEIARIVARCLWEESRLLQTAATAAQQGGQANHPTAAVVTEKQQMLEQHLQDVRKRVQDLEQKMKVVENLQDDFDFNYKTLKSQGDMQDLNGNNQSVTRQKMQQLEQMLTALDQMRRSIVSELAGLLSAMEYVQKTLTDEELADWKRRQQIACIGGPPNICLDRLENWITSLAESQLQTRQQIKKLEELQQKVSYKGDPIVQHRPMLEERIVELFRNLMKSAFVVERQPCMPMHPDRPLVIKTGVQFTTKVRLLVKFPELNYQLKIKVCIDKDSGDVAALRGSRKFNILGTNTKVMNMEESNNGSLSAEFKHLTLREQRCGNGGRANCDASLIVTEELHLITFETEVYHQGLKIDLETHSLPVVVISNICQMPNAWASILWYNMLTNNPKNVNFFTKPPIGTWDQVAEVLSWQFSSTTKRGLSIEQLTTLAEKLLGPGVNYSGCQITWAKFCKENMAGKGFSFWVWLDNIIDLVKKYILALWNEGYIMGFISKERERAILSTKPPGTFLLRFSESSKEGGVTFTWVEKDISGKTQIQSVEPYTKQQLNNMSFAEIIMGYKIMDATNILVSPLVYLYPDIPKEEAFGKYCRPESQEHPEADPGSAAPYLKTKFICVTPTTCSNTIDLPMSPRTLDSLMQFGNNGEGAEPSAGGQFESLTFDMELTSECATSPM
Transcription factor Sp1 (Homo sapiens), sequence (P08047 whole entry, looked up): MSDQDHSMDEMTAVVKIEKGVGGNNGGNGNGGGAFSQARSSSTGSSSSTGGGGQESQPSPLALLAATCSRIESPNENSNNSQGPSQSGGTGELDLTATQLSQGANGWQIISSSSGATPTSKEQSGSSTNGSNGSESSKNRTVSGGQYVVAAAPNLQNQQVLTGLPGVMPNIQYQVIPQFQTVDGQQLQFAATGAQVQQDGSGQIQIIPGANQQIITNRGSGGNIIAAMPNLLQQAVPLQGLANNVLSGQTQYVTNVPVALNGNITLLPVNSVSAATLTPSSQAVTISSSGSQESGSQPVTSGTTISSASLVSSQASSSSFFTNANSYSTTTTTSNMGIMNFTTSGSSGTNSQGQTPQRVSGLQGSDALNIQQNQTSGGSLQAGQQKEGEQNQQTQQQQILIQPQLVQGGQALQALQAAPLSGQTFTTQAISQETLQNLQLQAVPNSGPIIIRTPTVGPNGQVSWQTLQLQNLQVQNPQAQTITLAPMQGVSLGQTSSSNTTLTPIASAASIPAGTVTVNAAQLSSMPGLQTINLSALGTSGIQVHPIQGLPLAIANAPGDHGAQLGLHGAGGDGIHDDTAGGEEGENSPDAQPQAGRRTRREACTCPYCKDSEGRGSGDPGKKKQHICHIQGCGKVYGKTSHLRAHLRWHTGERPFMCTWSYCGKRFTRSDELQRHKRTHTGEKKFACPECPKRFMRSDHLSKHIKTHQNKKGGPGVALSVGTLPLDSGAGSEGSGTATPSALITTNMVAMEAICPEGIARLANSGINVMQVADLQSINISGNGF
X-box-binding protein 1 (Homo sapiens), sequence (P17861 whole entry, looked up): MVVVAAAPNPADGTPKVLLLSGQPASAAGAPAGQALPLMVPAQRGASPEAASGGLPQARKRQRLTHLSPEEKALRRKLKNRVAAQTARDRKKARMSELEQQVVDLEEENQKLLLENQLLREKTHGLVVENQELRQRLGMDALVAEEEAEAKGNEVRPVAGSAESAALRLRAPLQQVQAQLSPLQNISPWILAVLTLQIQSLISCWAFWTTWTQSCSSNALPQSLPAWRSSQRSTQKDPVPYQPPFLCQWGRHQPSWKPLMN
Androgen receptor (Homo sapiens), sequence (P10275 whole entry, looked up, the tested form may be a part): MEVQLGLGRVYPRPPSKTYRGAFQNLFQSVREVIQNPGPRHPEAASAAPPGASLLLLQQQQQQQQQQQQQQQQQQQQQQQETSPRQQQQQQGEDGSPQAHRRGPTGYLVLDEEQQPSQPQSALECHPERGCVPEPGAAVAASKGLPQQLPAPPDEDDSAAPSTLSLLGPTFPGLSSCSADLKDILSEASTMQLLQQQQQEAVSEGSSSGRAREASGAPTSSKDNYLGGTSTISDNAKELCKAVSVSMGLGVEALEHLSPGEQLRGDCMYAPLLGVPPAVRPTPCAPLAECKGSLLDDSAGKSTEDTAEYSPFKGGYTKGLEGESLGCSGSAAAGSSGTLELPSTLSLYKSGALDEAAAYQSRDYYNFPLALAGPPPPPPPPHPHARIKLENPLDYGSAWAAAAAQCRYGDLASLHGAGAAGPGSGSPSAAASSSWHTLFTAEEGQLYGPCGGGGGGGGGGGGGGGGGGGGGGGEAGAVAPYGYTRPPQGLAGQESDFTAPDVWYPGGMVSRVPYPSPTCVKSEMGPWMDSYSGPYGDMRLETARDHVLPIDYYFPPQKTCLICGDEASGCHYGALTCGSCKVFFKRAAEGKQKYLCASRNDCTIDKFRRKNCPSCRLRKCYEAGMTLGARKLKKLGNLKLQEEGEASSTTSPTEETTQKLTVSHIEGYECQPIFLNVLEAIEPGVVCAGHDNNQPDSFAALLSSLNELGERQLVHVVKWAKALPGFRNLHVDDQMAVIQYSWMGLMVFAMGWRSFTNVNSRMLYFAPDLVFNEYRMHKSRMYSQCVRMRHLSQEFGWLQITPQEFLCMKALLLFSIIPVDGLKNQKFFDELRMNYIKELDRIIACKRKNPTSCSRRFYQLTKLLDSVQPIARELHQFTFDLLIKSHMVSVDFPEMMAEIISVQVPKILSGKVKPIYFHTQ

For the compound `CS/C(C)=N/OC(=O)N(C)SN(C)C(=O)O/N=C(\C)SC`, the outcome in assay [1], in assay [2], in [3], in assay [4], in [5] and in [6] was inactive. The call in [7], in [8], in assay [9], in [10], in [11] and in assay [12] was inactive. The call in assay [13] was inactive.
For orientation: AC50 means the midpoint of the concentration-response curve, whichever way the signal moves. `C=CCC1=C(C)[C@@H](OC(=O)[C@@H]2[C@@H](C=C(C)C)C2(C)C)CC1=O`: the AC50 in assay [1] was 5.59 µM (active); in [3], 0.965 µM (active); in assay [14], 6.05 µM (active). Further, the outcome in assay [2], in assay [4], in assay [5], in [6], in assay [7] and in assay [8] was inactive. Besides, the call in assay [9], in assay [10], in [11], in [12], in assay [15] and in assay [13] was inactive. Also, in assay [16], the result was inactive.
Regarding `CN(C)C(=S)SSC(=S)N(C)C`, the compound was called inactive in assay [2], in assay [3], in assay [4], in [5], in [6] and in assay [17]. The compound was called inactive in assay [7], in assay [18], in [8], in assay [9], in assay [10] and in assay [14]. Besides, the call in assay [12], in [13] and in assay [19] was inactive.
In the case of `CCOc1cc(Oc2ccc(C(F)(F)F)cc2Cl)ccc1[N+](=O)[O-]`, the outcome in assay [1], in [2], in assay [5], in assay [6], in assay [17] and in assay [7] was inactive. Moreover, the result in [8], in assay [9], in [10], in assay [11], in [12] and in [16] was inactive. Further, the figures for the AC50 in [3], in assay [4] and in assay [13] were 8.64 µM (active), 29.8 µM (active) and 13.1 µM (active), respectively.
On to `COc1nc(NC(C)C)nc(NC(C)C)n1`, for which the outcome in assay [1], in [2], in assay [3], in assay [4], in assay [5] and in assay [6] was inactive. Further, the result in assay [7], in assay [18], in [8], in assay [9], in assay [10] and in assay [14] was inactive. For the same compound, the outcome in [12], in [15], in assay [13] and in [16] was inactive. The AC50 in assay [3] was 18.6 µM (active); in assay [4] it was 30.5 µM (active).
Consider `N#Cc1nn(-c2c(Cl)cc(C(F)(F)F)cc2Cl)c(N)c1S(=O)C(F)(F)F` (stereo unspecified), for which the half-maximal activity concentration (AC50) in [2] is 48.4 µM (active); in [3], 2.37 µM (active) and 44.9 µM (active); in assay [14], 15.4 µM (active); in [12], 11.8 µM (active); in assay [13], 15.3 µM (active). Further, the compound was called inactive in assay [2], in [4], in assay [5], in assay [6], in assay [7] and in assay [8]. In addition, the result in [9], in assay [10], in [14], in assay [11], in [12] and in [15] was inactive. Besides, the outcome in assay [13] and in assay [19] was inactive.

Source of the values: PubChem BioAssay (EPA / NIEHS).
